Measurements reported in ChEMBL document CHEMBL4513146, “CO-ADD screening of Karazin Kharkiv National University (Ukraine) compounds”.
Potency and affinity values are given separately.

Experiments:
[1] = system: Klebsiella pneumoniae; conditions: Concentration 32 ug.mL-1;; ASSAY_TEST Inhibition of Bacterial Growth; detection method Absorption (OD600); MEDIA CAMHB; plate type 384well; NBS; CORNING #3640; time 18 hr
[2] = system: Candida albicans; conditions: Concentration 32 ug.mL-1; ASSAY_TEST Inhibition of Fungal Growth; detection method Absorption (OD530)
[3] = system: Cryptococcus neoformans; conditions: Concentration 32 ug.mL-1; ASSAY_TEST Inhibition of Fungal Growth; detection method Resazurin; Absorption (OD600-OD570); plate type 384well; NBS; CORNING #3640

SMILES	Inhibition [1] [%]	Inhibition [2] [%]	Inhibition [3] [%]
O=S(=O)(c1cccn2cnnc12)N(Cc1cccc(F)c1)c1cccc(Cl)c1	2.34	1.27	-7.2
Cc1cccc(C)c1NC(=O)CSc1nnc2c3cc(-c4ccccc4)nn3ccn12	-14.45	-0.49	-6.46
Cc1ccc(Oc2nccn3c(=O)n(CC(=O)N4CCN(c5ccccc5F)CC4)nc23)cc1	13.64	-0.66	-23.01
Cc1ccc(-n2ccn3c(SCC(=O)Nc4ccc5c(c4)OCCO5)nnc3c2=O)cc1C	9.68	0.14	-6.74
COc1cccc(-n2ccn3c(SCc4c(F)cccc4Cl)nnc3c2=O)c1	6.32	2.64	-10.15
CC(C)Cn1c(=O)c2sccc2n2c(=O)n(Cc3ccccc3Cl)nc12	3.91	1.39	-28.89
CCc1ccc(N(Cc2cccc(C)c2)S(=O)(=O)c2cccn3c(C)nnc23)cc1	2.32	4.84	-3.55
O=C(Cn1nc2ccc(-c3ccc(Cl)cc3)nn2c1=O)N1CCN(c2ccccc2)CC1	-0.57	-1.89	-9.03
COc1ccccc1Cn1c(=O)c2sccc2n2c(=O)n(Cc3ccc(Br)cc3)nc12	3.07	-0.38	-8.06
Cc1ccc(Cl)cc1NC(=O)Cn1c(=O)c2nnc(C(C)C)n2c2ccccc21	5.77	3.52	-16.4
CCc1nnc2ccc(S(=O)(=O)N(Cc3ccc(F)cc3)c3ccc(OC)cc3)cn12	5.94	-0.37	-3.5
COc1ccc(NC(=O)CSc2nc3ccccc3n3c(C(C)C)nnc23)cc1Cl	5.17	1.87	-6.36
O=C(Cn1nc2c(N3CCOCC3)nccn2c1=O)NCc1cc(F)cc(F)c1	6.28	4.54	-8.22
COC(=O)c1ccccc1NC(=O)Cn1nc2c3cc(-c4ccc(OC)cc4)nn3ccn2c1=O	20.11	0.77	-26.84
COc1cccc(Sc2nc3ccccc3n3c(=O)n(CC(=O)Nc4ccc(Cl)cc4)nc23)c1	2.35	36.59	-25.56
Cc1ccc(CNC(=O)c2ccc3nn(CC(=O)Nc4ccc(C(F)(F)F)cc4)c(=O)n3c2)cc1	8.75	7.7	-15.23
Cc1ccc(-c2ccc3nn(Cc4ccc5c(c4)OCO5)c(=O)n3n2)cc1C	2.14	1.11	-18.91
O=c1n(Cc2nc(-c3ccc(Cl)cc3)no2)nc2ccc(-c3ccccc3)nn12	13.55	2.36	-20.52
CCCNC(=O)Cn1nc2cc(C)nc(Nc3cc(C)cc(C)c3)n2c1=O	18.12	5.03	-9.02
Cc1ccc(NC(=O)Cn2nc3c(SCc4ccc(Cl)cc4)nccn3c2=O)c(C)c1	13.7	0.54	-21.97
COC(=O)c1ccc(NC(=O)Cn2nc3c4cc(-c5ccc(F)cc5)nn4ccn3c2=O)cc1	11.64	3.5	-12.29
COc1ccc(CNC(=O)CCc2nnc3c4cc(-c5ccc(Cl)cc5)nn4ccn23)cc1OC	10.48	1.41	-19.71
Cc1ccc(NC(=O)CSc2nc3ccccc3n3cnnc23)c(C)c1	0.98	26.16	-16.93
CC(C)CCn1c(=O)c2sccc2n2c(=O)n(Cc3c(F)cccc3Cl)nc12	12.18	9.98	-27.55
O=S(=O)(c1ccc2nncn2c1)N(Cc1cc(F)cc(F)c1)c1ccc(F)cc1	7.07	0.51	-5.99
COc1ccc(NC(=O)Cn2nc3c(Oc4ccc(C)cc4)nccn3c2=O)cc1Cl	0.22	18.79	-4.53
COc1ccc(Cl)cc1NC(=O)Cn1nc2ccc(Sc3ccccc3)nn2c1=O	0.86	45.02	-15.66
CCC(C)NC(=O)Cn1nc2n(CC(C)C)c(=O)c3ccc(C(=O)NC4CCCCC4)cc3n2c1=O (stereo not given)	0.48	-1.97	-14.64
Cc1cccc(Oc2nccn3c(=O)n(CC(=O)N4CCN(c5ccccc5F)CC4)nc23)c1C	-1.33	1.02	-17.84
Cc1cc2nn(CC(=O)Nc3ccccc3F)c(=O)n2c(Nc2ccc(C)c(F)c2)n1	4.36	4.06	-8.37
